Results filed as inconclusive are left out. The source made the active and inactive calls. The call rests on the fitted dose curve.
Experiment: qHTS assay to identify small molecule agonists of the AP-1 signaling pathway - cell viability counter screen (AID 1159525); further: nearly all actives have a fitted effect of over 55% in size
Conditions: ME-180 (cervical carcinoma) AP-1-bla cells viability, ATP luminescence, 5 h; series mostly up to 76.8 µM; viability change, negative = cytotoxic: at the top concentration
From the text: National Center for Advancing Translational Sciences [NCATS]
NIH Chemical Genomics Center [NCGC]
U.S. Environmental Protection Agency [EPA]
National Institutes of Environmental Health Sciences [NIEHS]
National Toxicology Program [NTP]
U.S. Food and Drug Administration [FDA]
Activator protein-1 (AP-1), a transcription factor, plays an important role in tumor genesis by regulating genes involved in cell proliferation, differentiation, apoptosis, and angiogenesis. AP-1 activity is induced by a complex network of signaling pathways that involves extracellular signals, such as growth factors. The AP-1 protein complex formed from c-Fos and c-Jun binding to the AP-1 response element results in transcriptional activation of genes containing such elements within their promoter.
Low molecular weight molecules have been discovered and developed to modulate various components of these signaling pathways, for example, MAP kinase inhibitors. However, many points of pathway modulation remain untested due to the lack of chemical probes making this signaling locus of general interest.
Using a beta-lactamase reporter-gene under control of the AP-1 response element, a cell-based assay [CellSensor(TM) AP-1-bla ME-180 developed by Invitrogen Corp.] was used to measure EGF-induced signaling. The Tox21 10K library compounds were measured for their ability to positively modulate the action of EC50 EGF on reporter gene activity. Compounds were screened in a 15-pt titration series in 1536-well format. The cytotoxicity of the Tox21 compound library against this cell line was tested in parallel by measuring the intra cellular ATP content in the same wells.
Tox21 Assay Protocol Summary:
2500 cells/5uL in Opti-MEM medium containing 0.5% dialyzed FBS, 0.1 mM NEAA, 1 mM sodium pyruvate and 10 mM HEPES was dispensed into 1536-well black wall/clear bottom plates using a Multidrop dispenser and cells were cultured at 37 degrees Celsius overnight. Next day 23 nL of compounds dissolved in DMSO, positive controls or DMSO were delivered to each well using a pin tool. The plates were incubated at 37 degrees Celsius for 5 hours. 1 uL of LiveBLAzerTM B/G FRET substrate (Solution A+B+C+D) was added to each well using a Flying Reagent Dispenser. After incubated at room temperature for 2.5 hours the plates were measured on an EnVision plate reader at Excitation 405nm, Emission1=460nm and Emission 2=530nm. The %Activity was determined from the ratio of 460nm/530nm.
After the plates were read for Beta-Lactamase assay on Envision; 3 ul Cell Titer Glo (Promega) was added to measure the cytotoxicity and the plates were then incubated at RT in dark for 30 min. The luminescence was read on ViewLux (Perkin Elmer, Shelton, CT) using 6 sec exposure. ViewLux data was expressed as relative luminescence units.
For primary data analysis, raw plate reads for each titration point were first normalized relative to […] EGF control (100%) and DMSO only wells (basal, 0%).
For primary data analysis for viability assay, raw plate reads for each titration point were first normalized Tetra n-octyl ammonium bromide control (-100%) and DMSO (control, 100%).

Row | Structure (SMILES) | viability change, negative = cytotoxic
1 | CCOc1cc([N+](=O)[O-])c(OCC)cc1N1CCOCC1 | 1.45% (inactive)
2 | C[Si](C)=O | -14.5% [at 6.97 µM] (inactive)
3 | O=C(NCCc1c[nH]c2ccccc12)c1cccnc1 | 9.48% [at 35.3 µM] (inactive)
4 | O=C1c2ccccc2C(=O)N1CCl | -3.53% (inactive)
5 | CCC(C)NC(N)=O (stereo not given) | 2.03% (inactive)
6 | O=S(=O)(O)c1cc(O)c2ccc(Nc3ccccc3)cc2c1 | -0.296% (inactive)
7 | CC(C)NCC(O)COc1cccc2[nH]ccc12 (stereo not given) | 7.22% [at 35.3 µM] (inactive)
8 | COC(=O)CCCCCCCC(=O)OC | -7.06% (inactive)
9 | COCCOCCOCCOCCO | 2.64% (inactive)
10 | CC(=O)NCCCCCC(=O)O | -2.19% [at 35.3 µM] (inactive)
11 | CC(C)N(c1ccccc1)C(C)C | -5.45% (inactive)
12 | N[C@@H](CCC(=O)N[C@@H](CS)C(=O)NCC(=O)O)C(=O)O | 4.13% [at 15.8 µM] (inactive)
13 | CC(CO)c1ccccc1 (stereo not given) | -1.21% (inactive)
14 | O=C(c1ccc(O)cc1)c1ccc(O)c(O)c1O | 1.84% (inactive)
15 | CCCCOC(=O)c1ccccc1 | 2.74% (inactive)
16 | CC1=CCC(C(C)C)=CC1 | -6.3% (inactive)
17 | COc1ccc(C2CNC(=O)C2)cc1OC1CCCC1 (stereo not given) | 4.12% [at 35.3 µM] (inactive)
18 | C=CC(OCC)OCC | -2.68% (inactive)
19 | CC(=O)Nc1ccc(S(=O)(=O)Cl)cc1 | -7.38% (inactive)
20 | CC(C)c1ccc2cc(C(C)C)ccc2c1 | -5.92% (inactive)

Row | Structure (SMILES) | viability change, negative = cytotoxic
21 | CC1=C(C(=O)O)N2C(=O)[C@@H](NC(=O)[C@H](N)c3ccc(O)cc3)[C@H]2SC1 | 9.09% [at 35.3 µM] (inactive)
22 | COc1cc(NS(=O)(=O)c2ccc(N)cc2)nc(OC)n1 | 1.77% [at 35.3 µM] (inactive)
23 | Nc1ncnc(Nc2ccccc2)n1 | 9.94% [at 35.3 µM] (inactive)
24 | CN(CCOc1ccc(NS(C)(=O)=O)cc1)CCc1ccc(NS(C)(=O)=O)cc1 | 0.95% [at 35.3 µM] (inactive)
25 | CC(C)=O | -1.64% (inactive)
26 | CC(S)C(=O)NCC(=O)O (stereo not given) | -0.355% [at 35.3 µM] (inactive)
27 | CCOC(=O)CC(=O)c1ccccc1 | -0.812% (inactive)
28 | CCCC/C=C/C=C\C=O | 0.304% (inactive)
29 | C[C@@H](Oc1ccc(CNC(=O)c2cccnc2Oc2ccc3c(c2)OCO3)c(F)c1)C(=O)O | 5.65% (inactive)
30 | Cc1ccc(S(=O)(=O)O)c(C)c1 | -18.1% (inactive)
31 | COC(=O)CCc1ccc(OCC(O)CNC(C)C)cc1 (stereo not given) | 0.958% [at 35.3 µM] (inactive)
32 | OC[C@H](Cc1cccc(O)c1)[C@H](CO)Cc1cccc(O)c1 | -23.6% (inactive)
33 | Nc1ccc([N+](=O)[O-])c(N)c1 | 1.63% (inactive)
34 | CCCCCCCCSCC | -0.809% (inactive)
35 | O=C(Nc1ccc(Cl)c(Cl)c1)C1CC1 | 3.96% [at 35.3 µM] (inactive)
36 | CC(=O)Nc1cccc(C)c1 | 6% (inactive)
37 | O=C(O)c1cc(Cl)cc([N+](=O)[O-])c1Cl | 3.47% (inactive)
38 | COc1ccc(OC)c(Cl)c1 | 7.21% (inactive)
39 | C=C(C)C1CCC(C)(O)CC1 (stereo not given) | 12.3% (inactive)
40 | COC(=O)c1ccccc1C(=O)c1ccc(OCCN2CCCCC2)cc1 | 1.72% [at 35.3 µM] (inactive)
